Data as given in PMC7862700, “An all-to-all approach to the identification of sequence-specific readers for epigenetic DNA modifications on cytosine”.

Experiments:
Assay in all cases: DAPPL (digital affinity profiling via proximity ligation, sequencing); 10 mM Tris-HCl pH 7.5, 50 mM NaCl, 1 mM DTT, 4% glycerol, room temperature, 30 min; GST-TFs on glutathione beads, 16-mer random dsDNA library, 0.1% formaldehyde crosslink after washing; high values mean tight binding
[1] = molecular target: T1, FLI1 (Homo sapiens, UniProt Q01543 1-452); settings: protein: recombinant; tags: N-terminal GST; dsDNA, one strand shown
T1 sequence: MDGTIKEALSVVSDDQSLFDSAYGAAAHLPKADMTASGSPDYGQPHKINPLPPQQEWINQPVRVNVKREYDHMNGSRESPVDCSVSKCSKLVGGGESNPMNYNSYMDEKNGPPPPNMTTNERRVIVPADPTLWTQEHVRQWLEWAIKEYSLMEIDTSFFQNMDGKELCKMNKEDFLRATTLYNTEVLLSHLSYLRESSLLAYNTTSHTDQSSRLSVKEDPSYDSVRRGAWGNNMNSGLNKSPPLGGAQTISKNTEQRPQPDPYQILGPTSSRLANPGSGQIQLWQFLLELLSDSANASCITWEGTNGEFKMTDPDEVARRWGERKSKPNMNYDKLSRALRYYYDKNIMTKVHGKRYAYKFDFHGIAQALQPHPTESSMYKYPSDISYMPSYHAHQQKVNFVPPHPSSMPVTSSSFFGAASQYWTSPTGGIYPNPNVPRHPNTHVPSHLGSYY
In short: (§1)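 Binding signal is defined as a hexamer's read frequency for one factor over its frequency for the tag-only sample. To obtain reads, GST-fused human transcription factors were expressed in yeast, captured on glutathione beads, barcoded with DNA and pooled with that sample. Pools met 200 nmole of a 16-mer random double-stranded DNA library in Tris/NaCl/DTT/glycerol buffer for 30 min at room temperature before washing, 0.1% formaldehyde crosslinking, proximity ligation (BsaI/T4 ligase, 1 h, 37 °C), PCR and Illumina NextSeq500 sequencing.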

[2] = molecular target: T2, ELK1 (Homo sapiens, UniProt P19419 1-428); settings: protein: recombinant; tags: N-terminal GST; dsDNA, one strand shown
T2 sequence: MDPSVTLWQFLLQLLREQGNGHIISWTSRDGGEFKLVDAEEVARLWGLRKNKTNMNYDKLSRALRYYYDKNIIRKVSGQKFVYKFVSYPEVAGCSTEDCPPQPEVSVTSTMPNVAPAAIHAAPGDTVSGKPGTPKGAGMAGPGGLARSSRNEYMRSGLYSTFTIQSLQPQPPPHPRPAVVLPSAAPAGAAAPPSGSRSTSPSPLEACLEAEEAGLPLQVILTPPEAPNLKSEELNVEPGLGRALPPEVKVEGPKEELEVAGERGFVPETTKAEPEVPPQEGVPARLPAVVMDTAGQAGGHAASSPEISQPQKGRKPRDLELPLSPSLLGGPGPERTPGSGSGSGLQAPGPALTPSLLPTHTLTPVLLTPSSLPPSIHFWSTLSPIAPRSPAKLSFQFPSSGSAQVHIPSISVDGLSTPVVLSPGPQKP
In short: as §1

[3] = molecular target: T3, GABPA (Homo sapiens, UniProt Q06546 1-454); settings: protein: recombinant; tags: N-terminal GST; dsDNA, one strand shown
T3 sequence: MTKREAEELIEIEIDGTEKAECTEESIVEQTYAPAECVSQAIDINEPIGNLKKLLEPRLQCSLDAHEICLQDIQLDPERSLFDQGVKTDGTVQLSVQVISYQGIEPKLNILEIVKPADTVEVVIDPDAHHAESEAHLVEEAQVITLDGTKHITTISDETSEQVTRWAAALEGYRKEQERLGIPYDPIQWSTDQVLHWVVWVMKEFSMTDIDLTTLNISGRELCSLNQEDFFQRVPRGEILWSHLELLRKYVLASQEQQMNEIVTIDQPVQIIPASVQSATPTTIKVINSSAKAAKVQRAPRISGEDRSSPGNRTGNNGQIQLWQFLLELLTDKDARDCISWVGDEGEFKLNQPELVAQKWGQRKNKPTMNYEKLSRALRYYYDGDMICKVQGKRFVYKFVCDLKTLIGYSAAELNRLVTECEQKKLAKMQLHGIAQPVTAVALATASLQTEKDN
In short: as §1

[4] = molecular target: T4, ERG (Homo sapiens, UniProt P11308 1-479); settings: protein: recombinant; tags: N-terminal GST; dsDNA, one strand shown
T4 sequence: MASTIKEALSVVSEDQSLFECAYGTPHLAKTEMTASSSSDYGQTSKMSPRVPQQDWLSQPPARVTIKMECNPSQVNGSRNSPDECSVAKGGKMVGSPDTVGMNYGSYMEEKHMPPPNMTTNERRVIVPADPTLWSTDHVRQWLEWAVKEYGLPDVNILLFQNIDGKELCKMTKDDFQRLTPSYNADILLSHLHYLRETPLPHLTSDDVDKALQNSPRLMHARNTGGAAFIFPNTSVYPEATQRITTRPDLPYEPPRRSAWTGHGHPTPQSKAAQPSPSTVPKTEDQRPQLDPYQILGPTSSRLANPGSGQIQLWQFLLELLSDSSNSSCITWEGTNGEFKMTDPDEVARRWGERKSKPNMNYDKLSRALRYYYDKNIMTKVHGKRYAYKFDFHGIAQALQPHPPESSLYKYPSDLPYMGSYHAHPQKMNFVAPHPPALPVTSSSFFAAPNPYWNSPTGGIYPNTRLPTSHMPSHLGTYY
In short: as §1

[5] = molecular target: ELF1 (Homo sapiens, UniProt P32519 1-619); settings: protein: recombinant; tags: N-terminal GST; dsDNA, one strand shown
In short: as §1

[6] = molecular target: T5, EHF (Homo sapiens, UniProt Q9NZC4 1-300); settings: protein: recombinant; tags: N-terminal GST; dsDNA, one strand shown
T5 sequence: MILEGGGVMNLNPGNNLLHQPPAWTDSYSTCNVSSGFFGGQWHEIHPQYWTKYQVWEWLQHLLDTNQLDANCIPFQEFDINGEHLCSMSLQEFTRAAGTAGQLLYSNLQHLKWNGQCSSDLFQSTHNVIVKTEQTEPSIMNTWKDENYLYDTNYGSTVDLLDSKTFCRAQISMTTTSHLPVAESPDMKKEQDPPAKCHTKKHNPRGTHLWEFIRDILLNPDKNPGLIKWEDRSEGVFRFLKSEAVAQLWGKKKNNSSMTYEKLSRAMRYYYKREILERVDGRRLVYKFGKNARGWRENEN
In short: as §1

[7] = molecular target: SPI1 (Homo sapiens, UniProt P17947 1-270); settings: protein: recombinant; tags: N-terminal GST; dsDNA, one strand shown
In short: as §1

[8] = molecular target: SPIB (Homo sapiens, UniProt Q01892 1-262); settings: protein: recombinant; tags: N-terminal GST; dsDNA, one strand shown
In short: as §1

[9] = molecular target: T6, ELK3 (Homo sapiens, UniProt P41970 1-407); settings: protein: recombinant; tags: N-terminal GST; dsDNA, one strand shown
T6 sequence: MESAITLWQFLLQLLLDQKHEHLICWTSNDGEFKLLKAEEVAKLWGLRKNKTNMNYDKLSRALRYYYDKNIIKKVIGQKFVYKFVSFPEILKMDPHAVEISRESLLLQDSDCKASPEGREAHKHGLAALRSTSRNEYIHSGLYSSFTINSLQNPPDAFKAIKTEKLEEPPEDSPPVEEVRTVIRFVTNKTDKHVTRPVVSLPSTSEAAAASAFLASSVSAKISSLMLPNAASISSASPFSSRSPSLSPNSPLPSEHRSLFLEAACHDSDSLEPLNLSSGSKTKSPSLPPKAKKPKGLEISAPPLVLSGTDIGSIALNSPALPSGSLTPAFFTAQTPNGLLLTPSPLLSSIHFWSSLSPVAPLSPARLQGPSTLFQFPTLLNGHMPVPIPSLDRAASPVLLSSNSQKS
In short: as §1

[10] = molecular target: T7, FEV (Homo sapiens, UniProt Q99581 1-238); settings: protein: recombinant; tags: N-terminal GST; dsDNA, one strand shown
T7 sequence: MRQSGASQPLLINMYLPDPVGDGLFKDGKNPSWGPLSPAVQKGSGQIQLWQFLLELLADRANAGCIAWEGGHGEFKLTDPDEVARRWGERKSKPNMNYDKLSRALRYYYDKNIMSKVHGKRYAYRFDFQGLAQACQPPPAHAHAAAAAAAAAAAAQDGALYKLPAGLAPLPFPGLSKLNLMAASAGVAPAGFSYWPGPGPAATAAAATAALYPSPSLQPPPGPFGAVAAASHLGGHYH
In short: as §1

[11] = molecular target: ETV5 (Homo sapiens, UniProt P41161 1-510); settings: protein: recombinant; tags: N-terminal GST; dsDNA, one strand shown
In short: as §1

[12] = molecular target: HSF1 (Homo sapiens, UniProt Q00613 1-529); settings: protein: recombinant; tags: N-terminal GST; chain copies: 3; dsDNA, one strand shown
In short: as §1

[13] = molecular target: T8, SPIC (Homo sapiens, UniProt Q8N5J4 1-248); settings: protein: recombinant; tags: N-terminal GST; dsDNA, one strand shown
T8 sequence: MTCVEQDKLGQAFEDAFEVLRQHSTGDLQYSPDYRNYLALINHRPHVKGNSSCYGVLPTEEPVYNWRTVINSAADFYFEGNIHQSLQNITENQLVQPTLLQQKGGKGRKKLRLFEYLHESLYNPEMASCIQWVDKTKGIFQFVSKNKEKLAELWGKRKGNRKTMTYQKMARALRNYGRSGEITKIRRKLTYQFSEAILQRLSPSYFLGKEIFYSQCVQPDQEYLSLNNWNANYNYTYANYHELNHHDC
In short: as §1

[14] = molecular target: ELF4 (Homo sapiens, UniProt Q99607 1-663); settings: protein: recombinant; tags: N-terminal GST; dsDNA, one strand shown
In short: as §1

[15] = molecular target: T9, ELK4 (Homo sapiens, UniProt P28324-2 1-405); settings: protein: recombinant; tags: N-terminal GST; dsDNA, one strand shown
T9 sequence: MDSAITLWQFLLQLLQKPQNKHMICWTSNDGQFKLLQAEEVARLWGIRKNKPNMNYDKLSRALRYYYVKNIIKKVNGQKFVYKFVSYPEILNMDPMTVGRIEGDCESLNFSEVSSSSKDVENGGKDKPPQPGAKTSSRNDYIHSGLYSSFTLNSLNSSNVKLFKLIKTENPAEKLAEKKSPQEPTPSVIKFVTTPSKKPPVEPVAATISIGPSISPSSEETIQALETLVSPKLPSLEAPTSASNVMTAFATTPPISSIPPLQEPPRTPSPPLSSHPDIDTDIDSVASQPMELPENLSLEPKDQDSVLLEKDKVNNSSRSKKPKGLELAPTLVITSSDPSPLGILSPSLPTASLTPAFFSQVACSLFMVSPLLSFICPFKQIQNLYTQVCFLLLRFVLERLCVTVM
In short: as §1

[16] = molecular target: T10, ETV2 (Homo sapiens, UniProt O00321 1-342); settings: protein: recombinant; tags: N-terminal GST; dsDNA, one strand shown
T10 sequence: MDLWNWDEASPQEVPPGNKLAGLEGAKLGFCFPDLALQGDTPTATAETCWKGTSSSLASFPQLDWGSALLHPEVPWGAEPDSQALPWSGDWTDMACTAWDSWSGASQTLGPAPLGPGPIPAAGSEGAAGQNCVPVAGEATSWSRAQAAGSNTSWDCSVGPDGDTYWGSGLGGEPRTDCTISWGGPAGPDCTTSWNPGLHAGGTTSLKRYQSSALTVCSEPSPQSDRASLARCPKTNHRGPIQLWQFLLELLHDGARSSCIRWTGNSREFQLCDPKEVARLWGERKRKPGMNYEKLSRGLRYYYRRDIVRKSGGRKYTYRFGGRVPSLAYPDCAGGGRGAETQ
In short: as §1

[17] = molecular target: T11, ELF3 (Homo sapiens, UniProt P78545 1-371); settings: protein: recombinant; tags: N-terminal GST; dsDNA, one strand shown
T11 sequence: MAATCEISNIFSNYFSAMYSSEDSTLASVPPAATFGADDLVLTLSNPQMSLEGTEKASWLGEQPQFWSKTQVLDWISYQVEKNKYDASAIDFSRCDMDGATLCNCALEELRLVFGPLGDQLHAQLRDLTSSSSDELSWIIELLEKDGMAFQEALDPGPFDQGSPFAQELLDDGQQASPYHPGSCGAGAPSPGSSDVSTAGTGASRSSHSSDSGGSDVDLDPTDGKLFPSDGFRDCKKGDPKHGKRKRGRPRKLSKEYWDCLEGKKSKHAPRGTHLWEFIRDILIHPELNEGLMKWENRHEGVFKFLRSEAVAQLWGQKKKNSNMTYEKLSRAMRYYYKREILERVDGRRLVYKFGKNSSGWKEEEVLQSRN
In short: as §1

[18] = molecular target: CRX (Homo sapiens, UniProt O43186 1-299); settings: protein: recombinant; tags: N-terminal GST; dsDNA, one strand shown
In short: as §1

[19] = molecular target: ETV1 (Homo sapiens, UniProt P50549 1-477); settings: protein: recombinant; tags: N-terminal GST; dsDNA, one strand shown
In short: as §1

Sequence of HSF1 (Q00613 whole entry): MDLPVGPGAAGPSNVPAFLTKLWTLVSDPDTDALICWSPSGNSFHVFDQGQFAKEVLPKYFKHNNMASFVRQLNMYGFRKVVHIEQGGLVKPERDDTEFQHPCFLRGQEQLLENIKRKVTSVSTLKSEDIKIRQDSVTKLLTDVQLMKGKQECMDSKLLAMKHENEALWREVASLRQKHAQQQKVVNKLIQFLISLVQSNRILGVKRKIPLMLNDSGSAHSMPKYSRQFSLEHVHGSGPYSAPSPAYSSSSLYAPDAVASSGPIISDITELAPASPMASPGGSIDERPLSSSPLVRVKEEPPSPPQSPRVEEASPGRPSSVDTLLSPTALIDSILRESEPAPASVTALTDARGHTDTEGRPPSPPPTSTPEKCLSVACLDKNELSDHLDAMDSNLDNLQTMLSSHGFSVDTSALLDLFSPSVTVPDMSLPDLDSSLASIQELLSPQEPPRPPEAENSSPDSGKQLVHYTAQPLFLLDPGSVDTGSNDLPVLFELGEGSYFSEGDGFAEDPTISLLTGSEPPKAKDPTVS
Sequence of ETV1 (P50549 whole entry): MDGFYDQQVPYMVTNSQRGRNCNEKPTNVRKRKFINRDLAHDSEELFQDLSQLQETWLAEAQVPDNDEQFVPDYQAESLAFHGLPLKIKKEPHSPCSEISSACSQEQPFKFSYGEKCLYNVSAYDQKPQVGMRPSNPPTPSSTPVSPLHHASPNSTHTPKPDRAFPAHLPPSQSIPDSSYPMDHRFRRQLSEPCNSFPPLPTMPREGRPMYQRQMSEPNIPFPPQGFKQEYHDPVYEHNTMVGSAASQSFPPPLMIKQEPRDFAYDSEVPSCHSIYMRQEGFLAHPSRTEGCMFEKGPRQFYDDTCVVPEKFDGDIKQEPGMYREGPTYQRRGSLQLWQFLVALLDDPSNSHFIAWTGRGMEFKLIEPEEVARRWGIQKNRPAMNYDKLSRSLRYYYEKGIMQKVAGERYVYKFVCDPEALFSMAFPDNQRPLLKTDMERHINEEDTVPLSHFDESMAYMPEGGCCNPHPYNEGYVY
Sequence of ELF4 (Q99607 whole entry): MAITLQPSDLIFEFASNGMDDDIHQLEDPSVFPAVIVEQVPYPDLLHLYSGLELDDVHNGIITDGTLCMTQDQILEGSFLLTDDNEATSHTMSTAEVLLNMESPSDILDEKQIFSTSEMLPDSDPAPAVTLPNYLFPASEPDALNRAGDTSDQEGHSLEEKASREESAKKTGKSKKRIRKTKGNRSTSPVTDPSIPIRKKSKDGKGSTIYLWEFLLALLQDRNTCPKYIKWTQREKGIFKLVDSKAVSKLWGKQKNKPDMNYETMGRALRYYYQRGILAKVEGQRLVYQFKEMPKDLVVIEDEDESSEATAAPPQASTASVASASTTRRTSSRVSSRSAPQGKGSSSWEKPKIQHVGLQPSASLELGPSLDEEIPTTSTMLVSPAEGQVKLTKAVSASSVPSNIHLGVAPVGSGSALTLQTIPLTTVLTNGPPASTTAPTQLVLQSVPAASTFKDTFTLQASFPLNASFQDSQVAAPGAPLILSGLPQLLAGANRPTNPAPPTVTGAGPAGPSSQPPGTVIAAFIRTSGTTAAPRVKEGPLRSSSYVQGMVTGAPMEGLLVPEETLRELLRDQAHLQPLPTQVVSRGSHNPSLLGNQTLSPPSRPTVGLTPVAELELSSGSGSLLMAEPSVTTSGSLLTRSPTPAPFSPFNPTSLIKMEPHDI
Sequence of SPIB (Q01892 whole entry): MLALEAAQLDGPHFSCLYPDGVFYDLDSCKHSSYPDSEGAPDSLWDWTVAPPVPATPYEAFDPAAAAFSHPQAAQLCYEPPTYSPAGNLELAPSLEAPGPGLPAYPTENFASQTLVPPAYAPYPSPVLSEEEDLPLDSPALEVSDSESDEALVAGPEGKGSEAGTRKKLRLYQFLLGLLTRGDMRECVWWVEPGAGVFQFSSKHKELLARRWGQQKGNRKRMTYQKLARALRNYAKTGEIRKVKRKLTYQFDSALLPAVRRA
Sequence of ETV5 (P41161 whole entry): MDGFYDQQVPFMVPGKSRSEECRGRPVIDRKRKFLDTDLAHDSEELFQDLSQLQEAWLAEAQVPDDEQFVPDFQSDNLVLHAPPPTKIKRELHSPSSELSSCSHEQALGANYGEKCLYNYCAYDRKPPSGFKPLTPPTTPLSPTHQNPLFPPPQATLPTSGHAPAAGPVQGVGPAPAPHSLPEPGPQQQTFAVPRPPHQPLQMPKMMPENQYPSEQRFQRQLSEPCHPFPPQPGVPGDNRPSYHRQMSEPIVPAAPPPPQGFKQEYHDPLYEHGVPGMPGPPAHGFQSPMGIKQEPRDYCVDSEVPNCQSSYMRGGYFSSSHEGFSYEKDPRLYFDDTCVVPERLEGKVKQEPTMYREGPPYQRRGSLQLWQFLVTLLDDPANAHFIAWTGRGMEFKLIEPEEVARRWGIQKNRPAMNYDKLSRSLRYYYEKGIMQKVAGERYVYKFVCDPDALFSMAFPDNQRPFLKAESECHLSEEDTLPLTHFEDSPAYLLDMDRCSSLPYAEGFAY
Sequence of CRX (O43186 whole entry): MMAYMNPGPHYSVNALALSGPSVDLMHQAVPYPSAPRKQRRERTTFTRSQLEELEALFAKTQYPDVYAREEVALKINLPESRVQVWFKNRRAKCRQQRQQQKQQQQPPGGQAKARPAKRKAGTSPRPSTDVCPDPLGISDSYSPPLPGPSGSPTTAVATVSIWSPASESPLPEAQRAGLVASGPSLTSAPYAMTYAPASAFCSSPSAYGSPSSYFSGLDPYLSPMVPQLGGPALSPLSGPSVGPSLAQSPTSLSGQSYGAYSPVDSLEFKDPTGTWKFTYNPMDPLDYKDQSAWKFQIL
Sequence of ELF1 (P32519 whole entry): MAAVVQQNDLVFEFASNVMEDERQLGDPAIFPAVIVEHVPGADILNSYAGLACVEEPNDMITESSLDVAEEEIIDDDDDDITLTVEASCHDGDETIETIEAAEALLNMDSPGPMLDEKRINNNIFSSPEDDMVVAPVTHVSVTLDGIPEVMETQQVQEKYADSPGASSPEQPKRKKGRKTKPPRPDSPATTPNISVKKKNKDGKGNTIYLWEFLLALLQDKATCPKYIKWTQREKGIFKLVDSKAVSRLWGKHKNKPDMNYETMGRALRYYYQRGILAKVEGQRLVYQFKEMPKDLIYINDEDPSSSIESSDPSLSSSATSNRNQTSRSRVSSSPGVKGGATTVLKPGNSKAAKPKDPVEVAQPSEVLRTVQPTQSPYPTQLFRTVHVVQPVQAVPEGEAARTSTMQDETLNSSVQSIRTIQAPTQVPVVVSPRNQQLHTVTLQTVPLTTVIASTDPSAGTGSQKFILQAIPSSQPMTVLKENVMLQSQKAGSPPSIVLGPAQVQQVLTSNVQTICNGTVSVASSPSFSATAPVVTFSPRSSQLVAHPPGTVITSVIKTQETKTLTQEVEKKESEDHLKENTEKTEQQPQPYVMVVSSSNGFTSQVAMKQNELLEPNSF

ACGTCT
binding signal [1]: 1.13 fold enrichment (6-mer frequency, TF over GST control)
binding signal [2]: 1.2 fold enrichment (6-mer frequency, TF over GST control)
binding signal [3]: 1.14 fold enrichment (6-mer frequency, TF over GST control)
binding signal [4]: 1.22 fold enrichment (6-mer frequency, TF over GST control)
binding signal [5]: 1.17 fold enrichment (6-mer frequency, TF over GST control)
binding signal [6]: 1.13 fold enrichment (6-mer frequency, TF over GST control)
binding signal [7]: 1.15 fold enrichment (6-mer frequency, TF over GST control)
binding signal [8]: 1.35 fold enrichment (6-mer frequency, TF over GST control)
binding signal [9]: 1.18 fold enrichment (6-mer frequency, TF over GST control)
binding signal [10]: 1.13 fold enrichment (6-mer frequency, TF over GST control)
binding signal [11]: 1.12 fold enrichment (6-mer frequency, TF over GST control)
binding signal [12]: 1.21 fold enrichment (6-mer frequency, TF over GST control)
binding signal [13]: 1.17 fold enrichment (6-mer frequency, TF over GST control)
binding signal [14]: 1.28 fold enrichment (6-mer frequency, TF over GST control)
binding signal [15]: 1.12 fold enrichment (6-mer frequency, TF over GST control)
binding signal [16]: 1.18 fold enrichment (6-mer frequency, TF over GST control)
binding signal [17]: 1 fold enrichment (6-mer frequency, TF over GST control)
binding signal [18]: 1.09 fold enrichment (6-mer frequency, TF over GST control)
binding signal [19]: 1.14 fold enrichment (6-mer frequency, TF over GST control)
